Structures are written as SMILES.

This note sets out measurements from PubChem BioAssay.

Follistatin-related protein 3 (Homo sapiens), sequence (O95633 whole entry, looked up): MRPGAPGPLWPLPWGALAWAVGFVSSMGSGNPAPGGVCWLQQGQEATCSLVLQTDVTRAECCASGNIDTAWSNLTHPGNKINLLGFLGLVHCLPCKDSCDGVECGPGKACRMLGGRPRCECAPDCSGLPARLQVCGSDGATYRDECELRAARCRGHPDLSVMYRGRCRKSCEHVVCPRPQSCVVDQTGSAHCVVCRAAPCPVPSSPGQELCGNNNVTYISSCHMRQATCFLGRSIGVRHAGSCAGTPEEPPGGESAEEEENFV

For the first test, the target named is Epidermal growth factor receptor (Homo sapiens) (UniProt P00533). In words: compounds binding epidermal growth factor receptor – biochemical, small-molecule microarray, 635 nm fluorescence, primary screen (AID 1104).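 Note: score merges 667 nm emission intensity with spot signal to noise over triplicate slides.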 To be noted: EGFR binding, higher = more signal.
Epidermal growth factor receptor (Homo sapiens), sequence (P00533 whole entry, looked up): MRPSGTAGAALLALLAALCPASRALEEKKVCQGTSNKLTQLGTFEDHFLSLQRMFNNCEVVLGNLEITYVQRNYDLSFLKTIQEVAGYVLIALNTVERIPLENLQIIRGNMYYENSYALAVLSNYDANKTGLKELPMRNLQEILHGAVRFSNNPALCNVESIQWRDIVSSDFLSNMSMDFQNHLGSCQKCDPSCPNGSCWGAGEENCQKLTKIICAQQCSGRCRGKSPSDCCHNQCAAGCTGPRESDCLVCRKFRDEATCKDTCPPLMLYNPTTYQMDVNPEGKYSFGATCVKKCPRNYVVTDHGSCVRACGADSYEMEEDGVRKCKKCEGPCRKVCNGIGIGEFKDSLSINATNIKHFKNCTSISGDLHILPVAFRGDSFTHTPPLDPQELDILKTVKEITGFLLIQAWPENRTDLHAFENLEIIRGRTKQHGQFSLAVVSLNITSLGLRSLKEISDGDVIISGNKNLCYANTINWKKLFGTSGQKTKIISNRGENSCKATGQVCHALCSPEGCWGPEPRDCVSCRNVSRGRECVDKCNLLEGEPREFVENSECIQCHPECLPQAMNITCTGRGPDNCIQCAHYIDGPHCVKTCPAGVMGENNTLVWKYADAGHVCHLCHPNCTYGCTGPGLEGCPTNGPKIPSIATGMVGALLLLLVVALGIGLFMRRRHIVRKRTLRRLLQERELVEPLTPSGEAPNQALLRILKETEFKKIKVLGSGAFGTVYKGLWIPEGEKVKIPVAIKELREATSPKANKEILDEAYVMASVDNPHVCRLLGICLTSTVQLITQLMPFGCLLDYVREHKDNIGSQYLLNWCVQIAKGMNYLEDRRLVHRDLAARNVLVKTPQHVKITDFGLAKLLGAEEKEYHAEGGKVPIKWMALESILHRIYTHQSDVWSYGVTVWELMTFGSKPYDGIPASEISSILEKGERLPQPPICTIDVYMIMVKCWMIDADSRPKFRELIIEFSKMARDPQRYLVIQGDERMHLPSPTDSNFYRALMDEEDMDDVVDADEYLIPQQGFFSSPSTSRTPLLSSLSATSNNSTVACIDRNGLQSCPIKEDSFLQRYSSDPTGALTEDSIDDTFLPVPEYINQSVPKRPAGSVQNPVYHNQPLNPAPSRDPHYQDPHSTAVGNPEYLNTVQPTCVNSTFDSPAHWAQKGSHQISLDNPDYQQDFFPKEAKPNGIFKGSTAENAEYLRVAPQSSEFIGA
`O=C1CCCC=C1C(O)C1CCCCC1` (stereo unspecified): the composite z-score is 0.309. For the compound `CO[C@H]1COC(=O)CC=C[C@H](C)[C@H](OC)COC(=O)[C@@H](C)NC(=O)CC=C[C@@H]1C`, the composite z-score was 0.383.

Consider `COC(=O)CC=C[C@@H](C)[C@@H](C=NOC[C@@H](C)[C@H](OCc1ccccc1)C(C)C)OC`, for which the composite z-score stood at 0.146. Same read-out and setting: the value for `CC(C)CON=C1C[C@@H](O)[C@@H](O)[C@@H]2[C@@H]3C(=O)N(C(C)(C)C)C(=O)[C@@H]3CC[C@@H]12` was 0.85; that for `CC1(C)O[C@H]2OC([C@H](O)CON3C(=O)c4ccccc4C3=O)[C@H](O)[C@H]2O1` (stereo partly specified) was 0.237. On the same count and under the same terms, to `CCOC(=O)CCN1C(=O)[C@H]2[C@H]3[C@H](O)[C@H](O)CC(=NNC(=O)OCC)[C@H]3CC[C@H]2C1=O` belongs 0.459; to `CCN(CC)CC(O)CN1CCCCc2nc(C)c(C)cc21` (stereo unspecified), 0.256; to `CC(C)=NO[C@@H](C)c1cn([C@H](CO)Cc2ccccc2)nn1`, 0.303. On the same count and under the same terms, the value for `O=C(NN=C1C[C@@H](O)[C@@H](O)[C@@H]2[C@@H]3C(=O)N(Cc4ccccc4)C(=O)[C@@H]3CC[C@H]12)OCc1ccccc1` was 0.39; that for `CCOC(=O)CCN1C(=O)[C@H]2[C@H]3[C@H](O)[C@H](O)CC(=NOCC=C(C)CCC=C(C)C)[C@H]3CC[C@H]2C1=O` was 0.52. In turn, `CC(=O)OC[C@H]1O[C@@H](ON=C2[C@H]3CCn4c(=O)n(-c5ccccc5)c(=O)n4[C@H]3[C@H](O)[C@@H]3O[C@H]23)[C@H](OC(C)=O)[C@@H](OC(C)=O)[C@@H]1OC(C)=O` returned a composite z-score of 0.519. The same measure, in the same setting: the value for `O=C1CCCC=C1C(O)COCc1ccccc1` (stereo unspecified) was -0.137; that for `C[C@H]1CC[C@@H](C(=O)O)N[C@@H]1c1cccc(N2CCCC2=O)c1` was 0.376; that for `COC(=O)[C@H](C)NC(=O)CCC1CC(OC(=O)NCc2ccc3c(c2)OCO3)CC2(CCCC(COC(=O)NCCCN3CCCC3=O)O2)O1` (stereo partly specified) was 0.638. The compound `CC(C)(C)N1C(=O)[C@H]2[C@@H]3C(=CC[C@H]2C1=O)C(=O)[C@H]1O[C@H]1[C@H]3O` came in with a composite z-score of 0.144. The same measure, in the same setting: to `CCOC(=O)NN=C1C[C@@H](O)[C@@H](O)[C@@H]2[C@@H]3C(=O)N(C[C@@H]4CCCO4)C(=O)[C@@H]3CC[C@H]12` belongs 0.401; to `CC(C)=CCCC(C)=CCON=C1C[C@@H](O)[C@@H](O)[C@@H]2[C@@H]3C(=O)N(Cc4ccc5c(c4)OCO5)C(=O)[C@@H]3CC[C@H]12`, 0.426. The same measure, in the same setting: the value for `CC(=O)OC[C@H]1O[C@H](CC=NOC(C)CN2CCCCc3nc(C)c(C)cc32)C=C[C@@H]1OC(C)=O` (stereo partly specified) was 1.59; that for `CCOC(=O)[C@H](Cc1ccccc1)NC(=O)CCC1CC(OC(=O)NCCc2ccc(F)cc2)CC2(CCCC(COC(=O)NCc3cccc(C(F)(F)F)c3)O2)O1` (stereo partly specified) was 0.818. The compound `O=C1C=C[C@@H](O)[C@@H]2[C@@H]3C(=O)N(Cc4ccc5c(c4)OCO5)C(=O)[C@@H]3CC[C@@H]12` displayed a composite z-score of 0.523. On the same count and under the same terms, the value for `O=C1CCCC=C1C(O)c1ccc([N+](=O)[O-])cc1` (stereo unspecified) was 0.406.

In the case of `COC(=O)CC=C[C@@H](C)[C@@H](C=NOC(C)CN1CCCCc2nc(C)c(C)cc21)NS(=O)(=O)c1ccc(C)cc1` (stereo partly specified), the composite z-score amounted to 1. `CC(CCC(=O)OC[C@H]1O[C@H](C#Cc2ccccc2)C=C[C@@H]1Oc1ccc(C)cc1)=NOC(C)CN1CCCc2nc(C)c(C)cc21` (stereo partly specified) gave a composite z-score of 0.335.

On to `CCN1C(=O)[C@H]2[C@H]3[C@H](O)[C@H](O)CC(=NO[C@H](C)c4cn([C@@H]5COC[C@H]5O)nn4)[C@@H]3CC[C@H]2C1=O`, for which the composite z-score was determined as 0.219. On the same count and under the same terms, to `COc1ccc(-c2cnnc(CCCn3ccnc3-c3ccccc3)n2)cc1` belongs 0.929.

The next test concerns the target Follistatin-related protein 3 (Homo sapiens) (UniProt O95633). The test is described as follows: compounds binding follistatin-related protein 3 – biochemical, small-molecule microarray, 635 nm fluorescence, primary screen (AID 1105).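 Note: score merges emission near 667 nm and signal to noise per printed spot across three slides.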 The following applies: FSTL3 binding, higher = more signal.
For `O=C1C=C[C@@H](O)[C@@H]2[C@@H]3C(=O)N(C4CCCCC4)C(=O)[C@@H]3CC[C@@H]12`, the composite z-score was determined as 0.797. Still for that read-out and setting: the value for `C[C@@H]1CC[C@H]2C(=O)OC(Cc3ccccc3)CN2[C@H]1c1ccc(Br)cc1` (stereo partly specified) was 0.141; that for `O=C1[C@H]2[C@H]3[C@H](O)[C@H](O)CC(=NO[C@@H]4O[C@H](CO)[C@@H](O)[C@H](O)[C@H]4O)[C@H]3CC[C@H]2C(=O)N1c1ccc(F)cc1F` was 0.0345; that for `COc1ccc(COC(=O)NN=C2C[C@@H](O)[C@@H](O)[C@@H]3[C@@H]4C(=O)N([C@@H](C)c5ccccc5)C(=O)[C@@H]4CC[C@H]23)cc1` was -0.131. Same read-out and setting: the value for `CC(=O)OC[C@H]1O[C@H](CC=NO[C@H](C)c2cn([C@@H]3COC[C@H]3O)nn2)C=C[C@@H]1OC(C)=O` was 0.255; that for `COc1ccc(O[C@H]2C=C[C@@H](c3ccccc3)O[C@@H]2CO)cc1` was 0.318; that for `CCOC(=O)[C@H](Cc1ccccc1)NC(=O)CCC1CC(OC(=O)NCCc2ccc(F)cc2)CC2(CCCC(COC(=O)NCCOc3ccccc3)O2)O1` (stereo partly specified) was 1.31.

`O=C1C[C@@H](O)[C@@H](O)[C@@H]2[C@@H]3C(=O)N(C4CCCCC4)C(=O)[C@@H]3CC[C@@H]12` returned a composite z-score of 0.59. Same read-out and setting: to `CC(CCN1CCCCc2nc(C)c(C)cc21)=NO[C@@H](C)c1cc(-c2c(C)cc(C)cc2C)no1` belongs -1.35. Compound `CCOC(=O)[C@H](CC(C)C)NC(=O)CCC1CC(OC(=O)NCc2ccc3c(c2)OCO3)CC2(CCCC(COC(=O)NCCOc3ccccc3)O2)O1` (stereo partly specified) returned a composite z-score of 1.22. On the same count and under the same terms, to `C=CC[C@@H]1C=C[C@H](ON=C(C)CCN2CCCc3nc(C)c(C)cc32)[C@@H](CO)O1` belongs 1.47.

The compound `O=C1CCCC=C1C(O)C1CCCCC1` (stereo unspecified) yielded a composite z-score of 0.324. The same measure, in the same setting: to `CO[C@H]1COC(=O)CC=C[C@H](C)[C@H](OC)COC(=O)[C@@H](C)NC(=O)CC=C[C@@H]1C` belongs 1.36; to `COC(=O)CC=C[C@@H](C)[C@@H](C=NOC[C@@H](C)[C@H](OCc1ccccc1)C(C)C)OC`, 0.102. Still for that read-out and setting: to `CC(C)CON=C1C[C@@H](O)[C@@H](O)[C@@H]2[C@@H]3C(=O)N(C(C)(C)C)C(=O)[C@@H]3CC[C@@H]12` belongs 0.85; to `CC1(C)O[C@H]2OC([C@H](O)CON3C(=O)c4ccccc4C3=O)[C@H](O)[C@H]2O1` (stereo partly specified), 0.205. On the same count and under the same terms, to `CCOC(=O)CCN1C(=O)[C@H]2[C@H]3[C@H](O)[C@H](O)CC(=NNC(=O)OCC)[C@H]3CC[C@H]2C1=O` belongs 0.567. Turning to `CCN(CC)CC(O)CN1CCCCc2nc(C)c(C)cc21` (stereo unspecified), the composite z-score came to 0.42. Take `CC(C)=NO[C@@H](C)c1cn([C@H](CO)Cc2ccccc2)nn1`: the composite z-score worked out at 0.345. The same measure, in the same setting: to `O=C(NN=C1C[C@@H](O)[C@@H](O)[C@@H]2[C@@H]3C(=O)N(Cc4ccccc4)C(=O)[C@@H]3CC[C@H]12)OCc1ccccc1` belongs 0.315; to `CCOC(=O)CCN1C(=O)[C@H]2[C@H]3[C@H](O)[C@H](O)CC(=NOCC=C(C)CCC=C(C)C)[C@H]3CC[C@H]2C1=O`, -0.789.

`CC(=O)OC[C@H]1O[C@@H](ON=C2[C@H]3CCn4c(=O)n(-c5ccccc5)c(=O)n4[C@H]3[C@H](O)[C@@H]3O[C@H]23)[C@H](OC(C)=O)[C@@H](OC(C)=O)[C@@H]1OC(C)=O` returned a composite z-score of 0.387.

With `O=C1CCCC=C1C(O)COCc1ccccc1` (stereo unspecified), the composite z-score was -0.171. The same measure, in the same setting: to `C[C@H]1CC[C@@H](C(=O)O)N[C@@H]1c1cccc(N2CCCC2=O)c1` belongs 0.285; to `COC(=O)[C@H](C)NC(=O)CCC1CC(OC(=O)NCc2ccc3c(c2)OCO3)CC2(CCCC(COC(=O)NCCCN3CCCC3=O)O2)O1` (stereo partly specified), 0.856; to `CC(C)(C)N1C(=O)[C@H]2[C@@H]3C(=CC[C@H]2C1=O)C(=O)[C@H]1O[C@H]1[C@H]3O`, -0.162.

In the case of `CCOC(=O)NN=C1C[C@@H](O)[C@@H](O)[C@@H]2[C@@H]3C(=O)N(C[C@@H]4CCCO4)C(=O)[C@@H]3CC[C@H]12`, the composite z-score amounted to 0.264. Compound `CC(C)=CCCC(C)=CCON=C1C[C@@H](O)[C@@H](O)[C@@H]2[C@@H]3C(=O)N(Cc4ccc5c(c4)OCO5)C(=O)[C@@H]3CC[C@H]12` registered a composite z-score of 0.821. The same measure, in the same setting: to `CC(=O)OC[C@H]1O[C@H](CC=NOC(C)CN2CCCCc3nc(C)c(C)cc32)C=C[C@@H]1OC(C)=O` (stereo partly specified) belongs 1.31; to `CCOC(=O)[C@H](Cc1ccccc1)NC(=O)CCC1CC(OC(=O)NCCc2ccc(F)cc2)CC2(CCCC(COC(=O)NCc3cccc(C(F)(F)F)c3)O2)O1` (stereo partly specified), 0.786; to `O=C1C=C[C@@H](O)[C@@H]2[C@@H]3C(=O)N(Cc4ccc5c(c4)OCO5)C(=O)[C@@H]3CC[C@@H]12`, 0.579.

Turning to `O=C1CCCC=C1C(O)c1ccc([N+](=O)[O-])cc1` (stereo unspecified), the composite z-score worked out at 0.211. The compound `COC(=O)CC=C[C@@H](C)[C@@H](C=NOC(C)CN1CCCCc2nc(C)c(C)cc21)NS(=O)(=O)c1ccc(C)cc1` (stereo partly specified) displayed a composite z-score of 0.437.

The compound `CC(CCC(=O)OC[C@H]1O[C@H](C#Cc2ccccc2)C=C[C@@H]1Oc1ccc(C)cc1)=NOC(C)CN1CCCc2nc(C)c(C)cc21` (stereo partly specified) came in with a composite z-score of 0.694. `CCN1C(=O)[C@H]2[C@H]3[C@H](O)[C@H](O)CC(=NO[C@H](C)c4cn([C@@H]5COC[C@H]5O)nn4)[C@@H]3CC[C@H]2C1=O`: the composite z-score was -0.169. Same read-out and setting: the value for `COc1ccc(-c2cnnc(CCCn3ccnc3-c3ccccc3)n2)cc1` was 1.37.
